Test results published in PubChem BioAssay (EPA / NIEHS).
Calls of active or inactive are those of the source. Rule for the calls: active = hit-call score of the fitted dose curve at least 0.9, where 1 is the maximum; inactive = score below 0.9.

Assays:
[1] = ATG_CRE_CIS: Attagene CIS-FACTORIAL HepG2 Assay for human cAMP Responsive Element (CRE) binding protein 3 (AID 2282926); conditions: HepG2 CRE cis-reporter, Attagene multiplexed mRNA; actives raise or lower the signal
In short: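 HepG2 cells transiently transfected with a multiplexed reporter library (CRE-driven unit among them) were dosed for 24 h. Reporter mRNA was quantified by RT-PCR, fluorescent labelling, HpaI digestion and capillary electrophoresis, with bidirectional fitting against DMSO baseline.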

[2] = molecular target: CCAAT/enhancer-binding protein beta (Homo sapiens) (UniProt P17676); assay: ATG_C_EBP_CIS: Attagene CIS-FACTORIAL HepG2 Assay for human CCAAT/Enhancer Binding Protein (C/EBP) beta (AID 2282927); conditions: HepG2 Attagene cis-factorial transcription factor reporter; actives raise or lower the signal
Chain of CCAAT/enhancer-binding protein beta (Homo sapiens) (P17676 whole entry, looked up): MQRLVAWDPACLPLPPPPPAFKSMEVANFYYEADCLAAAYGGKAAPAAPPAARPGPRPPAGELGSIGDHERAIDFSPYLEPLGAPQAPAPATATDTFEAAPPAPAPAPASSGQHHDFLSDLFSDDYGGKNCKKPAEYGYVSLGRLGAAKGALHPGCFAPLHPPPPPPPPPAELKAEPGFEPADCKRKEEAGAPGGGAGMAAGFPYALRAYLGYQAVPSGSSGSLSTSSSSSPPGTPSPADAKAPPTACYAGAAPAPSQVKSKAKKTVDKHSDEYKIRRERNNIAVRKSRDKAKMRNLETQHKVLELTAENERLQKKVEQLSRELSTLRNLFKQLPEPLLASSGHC
In short: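 HepG2, transient MRTU transfection, 24 h treatment. RT-PCR plus CE fluorescence; DMSO negative control, bidirectional fit.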

[3] = ATG_CMV_CIS: Attagene CIS-FACTORIAL HepG2 Assay for human CMV (Internal Marker) (AID 2282928); conditions: HepG2 CMV promoter reporter, transcription factor profiling; actives raise or lower the signal;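 note: endpoint acts as a background internal control marker rather than a target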
In short: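 After transient transfection of HepG2 with reporter transcription units driven by cis-regulatory promoters, cells receive test chemical for 24 h. Labeled reporter amplicons, digested with HpaI, are sized and quantified by capillary electrophoresis against DMSO.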

[4] = ATG_DR4_LXR_CIS: Attagene CIS-FACTORIAL HepG2 Assay for human Liver X Receptor (LXR), DR4 submotif (AID 2282929); conditions: HepG2 Attagene DR4 cis-reporter, mRNA transcription; actives raise or lower the signal
In short: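 Fluorescence intensity of labelled reporter cDNA fragments, separated by capillary electrophoresis, gives the signal. HepG2 cells bearing cis-regulated reporter constructs were treated 24 h; activity fitted bidirectionally relative to DMSO negative control.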

[5] = ATG_AP_2_CIS: Attagene CIS-FACTORIAL HepG2 Assay for human Activator Protein 2 (AP-2) (AID 2282932); conditions: HepG2 AP-2 cis-reporter, Attagene transcription factor profiling; actives raise or lower the signal
In short: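 Multiplexed mRNA reporter assay in HepG2: cis-regulated units report endogenous factor activity after 24 h treatment. Fluorescence from capillary electrophoresis of RT-PCR products gives the signal, with DMSO as baseline.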

[6] = ATG_E_Box_CIS: Attagene CIS-FACTORIAL HepG2 Assay for human Enhancer Box (E-box) (AID 2282936); conditions: HepG2 E-box cis-reporter transcription, actives raise or lower the signal
In short: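 First, HepG2 cells receive multiple cis-regulated reporter constructs by transient transfection. Next, chemicals are applied for 24 h. Finally, reporter mRNA is quantified via RT-PCR and capillary electrophoresis, with DMSO as baseline.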

[7] = ATG_EGR_CIS: Attagene CIS-FACTORIAL HepG2 Assay for human Early Growth Response 1 (EGR1) (AID 2282938); conditions: HepG2 Attagene CIS-FACTORIAL EGR reporter mRNA; actives raise or lower the signal
In short: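 Activity is taken as induction or loss of reporter mRNA versus DMSO, fitted bidirectionally. Transcripts from cis-regulated reporter units in transiently transfected HepG2 were measured after 24 h by RT-PCR with capillary electrophoresis.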

[8] = ATG_M_19_CIS: Attagene CIS-FACTORIAL HepG2 Assay for M19 Transcription Factor (Internal Marker) (AID 2282939); conditions: HepG2 Attagene CIS-FACTORIAL M19 internal marker reporter; actives raise or lower the signal
In short: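 Following a 24 h exposure, RNA from transfected HepG2 cells was reverse-transcribed, PCR-amplified with reporter-specific primers, end-labelled with 6-FAM and HpaI-digested before capillary separation. Values represent gain or loss versus DMSO.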

[9] = ATG_Ets_CIS: Attagene CIS-FACTORIAL HepG2 Assay for human Erythroblast Transformation Specific (ETS) (AID 2282941); conditions: HepG2 ETS cis-reporter transcription, actives raise or lower the signal
In short: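 Human HepG2 hepatoma cells were transiently transfected with promoter-driven reporter constructs and treated for 24 hours. Reporter transcripts were quantified by RT-PCR with fluorescent primer extension; bidirectional curve fitting used DMSO as reference.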

[10] = molecular target: Hepatocyte nuclear factor 3-beta (Homo sapiens) (UniProt Q9Y261); assay: ATG_FoxA2_CIS: Attagene CIS-FACTORIAL HepG2 Assay for human Forkhead box A2 (FOXA2) (AID 2282942); conditions: HepG2 cis-reporter transcription factor activity, 24 h; actives raise or lower the signal
Chain of Hepatocyte nuclear factor 3-beta (Homo sapiens) (Q9Y261 whole entry, looked up): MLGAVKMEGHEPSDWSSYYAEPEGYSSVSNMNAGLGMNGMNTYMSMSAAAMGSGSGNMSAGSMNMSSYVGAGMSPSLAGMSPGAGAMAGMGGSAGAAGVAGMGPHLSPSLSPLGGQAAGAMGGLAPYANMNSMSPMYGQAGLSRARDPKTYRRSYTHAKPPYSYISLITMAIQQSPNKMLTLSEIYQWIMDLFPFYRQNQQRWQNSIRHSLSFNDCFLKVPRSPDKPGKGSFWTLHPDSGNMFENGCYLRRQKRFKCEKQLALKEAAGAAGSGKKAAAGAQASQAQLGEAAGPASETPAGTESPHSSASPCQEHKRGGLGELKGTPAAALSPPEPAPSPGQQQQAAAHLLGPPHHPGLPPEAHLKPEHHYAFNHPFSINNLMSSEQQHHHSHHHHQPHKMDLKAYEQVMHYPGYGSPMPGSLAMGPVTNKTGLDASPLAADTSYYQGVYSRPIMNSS
In short: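 Reporter transcript induction is measured by fluorescence after capillary electrophoresis of RT-PCR products from HepG2 cells exposed 24 h. Cis-regulated reporter units report endogenous factor activity; curves fitted both directions against DMSO.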

[11] = ATG_FoxO_CIS: Attagene CIS-FACTORIAL HepG2 Assay for human Forkhead box O (FoxO) (AID 2282943); conditions: HepG2 Attagene cis-reporter, FoxO element, mRNA; actives raise or lower the signal
In short: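 Transfected HepG2 reporter cells exposed to test chemical for 24 h; reporter RNA measured by reverse transcription, PCR and fluorescent capillary electrophoresis; curves fitted for increases and decreases against DMSO.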

[12] = ATG_GATA_CIS: Attagene CIS-FACTORIAL HepG2 Assay for human GATA Binding Protein (AID 2282944); conditions: HepG2 GATA cis-element reporter, Attagene multiplex mRNA; actives raise or lower the signal
In short: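 DMSO serves as negative control and baseline for bidirectional fitting of reporter mRNA changes. HepG2 cells bearing transiently transfected cis-promoter reporters were exposed 24 h; transcripts detected via RT-PCR and capillary electrophoresis.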

[13] = ATG_M_32_CIS: Attagene CIS-FACTORIAL HepG2 Assay for M32 Transcription Factor (Internal Marker) (AID 2282949); conditions: HepG2 Attagene cis-factorial M32 reporter, mRNA; actives raise or lower the signal;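 note: background control marker of the multiplexed CIS panel rather than a real target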
In short: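 Internal background marker read-out: RT-PCR/capillary electrophoresis fluorescence of reporter transcripts from transiently transfected HepG2 cells after 24 h chemical exposure. Activity fitted bidirectionally relative to DMSO negative control.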

[14] = ATG_M_06_CIS: Attagene CIS-FACTORIAL HepG2 Assay for M06 Transcription Factor (Internal Marker) (AID 2282950); conditions: HepG2 Attagene CIS-FACTORIAL M06 internal marker reporter; actives raise or lower the signal
In short: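 Fluorescence-labelled RT-PCR products from cis-promoter reporter units, cut with HpaI and resolved by capillary electrophoresis, give the signal. Cells are human HepG2, dosed for 24 h. Serves as background control, fitted relative to DMSO.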

[15] = ATG_PXRE_CIS: Attagene CIS-FACTORIAL HepG2 Assay for human Pregnane X Receptor Element (PXRE) (AID 2282957); conditions: HepG2 Attagene CIS-FACTORIAL PXRE reporter, mRNA; actives raise or lower the signal
In short: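 HepG2 cells transiently transfected with cis-regulated multiple reporter transcription units; endogenous factor activity measured as reporter mRNA 24 h after dosing. RT-PCR, fluorescent primer extension, HpaI digestion, capillary electrophoresis; bidirectional fit versus DMSO baseline.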

[16] = ATG_Sox_CIS: Attagene CIS-FACTORIAL HepG2 Assay for human SRY-box transcription factor (SOX) (AID 2282960); conditions: HepG2 Attagene cis-factorial SOX reporter, mRNA; actives raise or lower the signal
In short: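 Measures mRNA induction of a SOX1-associated reporter in HepG2 after 24 h dosing. Fluorescently labelled RT-PCR fragments are separated by capillary electrophoresis, and gain or loss relative to DMSO control is fitted.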

[17] = molecular target: Transcription factor Sp1 (Homo sapiens) (UniProt P08047); assay: ATG_Sp1_CIS: Attagene CIS-FACTORIAL HepG2 Assay for human Specificity Protein 1 (Sp1) (AID 2282961); conditions: HepG2 Sp1 cis-reporter transcription, actives raise or lower the signal
Chain of Transcription factor Sp1 (Homo sapiens) (P08047 whole entry, looked up): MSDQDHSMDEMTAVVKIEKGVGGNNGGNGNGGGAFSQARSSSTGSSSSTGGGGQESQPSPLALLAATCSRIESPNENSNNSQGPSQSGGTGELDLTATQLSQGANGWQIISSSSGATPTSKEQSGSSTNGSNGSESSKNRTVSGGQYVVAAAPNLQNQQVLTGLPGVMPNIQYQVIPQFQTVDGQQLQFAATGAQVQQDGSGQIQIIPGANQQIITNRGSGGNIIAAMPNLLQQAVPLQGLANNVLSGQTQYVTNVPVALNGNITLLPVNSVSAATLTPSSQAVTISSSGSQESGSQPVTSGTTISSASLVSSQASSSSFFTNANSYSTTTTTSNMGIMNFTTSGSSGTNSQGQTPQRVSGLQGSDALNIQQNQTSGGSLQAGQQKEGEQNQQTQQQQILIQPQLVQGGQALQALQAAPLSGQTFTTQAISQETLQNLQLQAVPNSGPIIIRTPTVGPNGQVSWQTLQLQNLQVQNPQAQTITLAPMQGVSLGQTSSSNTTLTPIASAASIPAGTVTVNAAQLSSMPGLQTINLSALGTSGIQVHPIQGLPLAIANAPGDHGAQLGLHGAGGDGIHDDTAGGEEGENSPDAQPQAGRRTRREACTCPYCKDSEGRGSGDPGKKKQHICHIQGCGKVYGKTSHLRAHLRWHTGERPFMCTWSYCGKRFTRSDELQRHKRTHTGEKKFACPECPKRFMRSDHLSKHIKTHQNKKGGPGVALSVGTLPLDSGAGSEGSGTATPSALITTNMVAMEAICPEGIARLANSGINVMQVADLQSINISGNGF
In short: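 Cells: HepG2, transiently transfected with cis-regulated multiplexed reporters. Exposure: 24 h. Detection: reporter transcripts amplified, fluorescently labeled, restriction-digested and sized by capillary electrophoresis. Analysis: bidirectional fit relative to DMSO.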

[18] = ATG_SREBP_CIS: Attagene CIS-FACTORIAL HepG2 Assay for human Sterol Regulatory Element Binding (SREBP) (AID 2282962); conditions: HepG2 Attagene cis-factorial SREBP reporter, mRNA; actives raise or lower the signal
In short: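 mRNA induction of transfected cis-promoter reporters in HepG2 cells, 24 h post-dose. Detection: RT-PCR with 6-FAM-labelled products, HpaI digest, capillary electrophoresis. DMSO served as negative control and baseline.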

[19] = molecular target: Signal transducer and activator of transcription 3 (Homo sapiens) (UniProt P40763); assay: ATG_STAT3_CIS: Attagene CIS-FACTORIAL HepG2 Assay for human Signal Transducer and Activator of Transcription 3 (STAT3) (AID 2282963); conditions: HepG2, Attagene cis-factorial STAT3 reporter transcription; actives raise or lower the signal
Chain of Signal transducer and activator of transcription 3 (Homo sapiens) (P40763 whole entry, looked up): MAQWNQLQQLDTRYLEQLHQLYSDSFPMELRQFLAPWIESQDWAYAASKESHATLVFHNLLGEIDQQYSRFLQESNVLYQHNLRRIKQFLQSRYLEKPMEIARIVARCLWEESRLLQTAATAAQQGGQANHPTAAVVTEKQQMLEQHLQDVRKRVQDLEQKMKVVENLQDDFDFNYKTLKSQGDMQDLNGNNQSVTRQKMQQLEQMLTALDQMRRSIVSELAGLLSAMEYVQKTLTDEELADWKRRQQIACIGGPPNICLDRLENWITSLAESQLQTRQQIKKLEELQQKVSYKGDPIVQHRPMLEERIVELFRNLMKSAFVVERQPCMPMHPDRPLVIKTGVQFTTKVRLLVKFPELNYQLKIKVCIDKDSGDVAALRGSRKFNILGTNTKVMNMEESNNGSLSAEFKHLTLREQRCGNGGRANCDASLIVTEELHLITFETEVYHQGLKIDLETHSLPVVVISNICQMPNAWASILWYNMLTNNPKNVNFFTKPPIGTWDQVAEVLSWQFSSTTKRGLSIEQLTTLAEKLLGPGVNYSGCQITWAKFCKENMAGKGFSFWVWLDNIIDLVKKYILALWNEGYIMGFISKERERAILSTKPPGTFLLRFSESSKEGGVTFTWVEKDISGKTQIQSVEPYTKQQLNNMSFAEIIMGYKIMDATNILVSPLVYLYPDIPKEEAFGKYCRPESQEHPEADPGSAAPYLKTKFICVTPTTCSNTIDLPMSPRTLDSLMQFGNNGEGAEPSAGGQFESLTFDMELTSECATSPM
In short: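 Values derive from bidirectional fits relative to DMSO of reporter mRNA levels, measured by RT-PCR with capillary electrophoresis, in HepG2 cells carrying transiently transfected cis-regulated reporter units and exposed 24 h.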

## CCC1CCC(=O)O1 (stereo not given)
[1]
  outcome: inactive
[2]
  outcome: inactive
[3]
  outcome: inactive
[4]
  outcome: inactive
[5]
  outcome: inactive
[6]
  outcome: inactive
[7]
  outcome: inactive
[8]
  outcome: inactive
[9]
  outcome: inactive
[10]
  outcome: inactive
[11]
  outcome: inactive
[12]
  outcome: inactive
[13]
  outcome: inactive
[14]
  outcome: inactive
[15]
  AC50: 27.3 µM (active)
[16]
  outcome: inactive
[17]
  outcome: inactive
[18]
  outcome: inactive
[19]
  outcome: inactive

## O=C(O)C(Br)Br
[1]
  outcome: inactive
[2]
  outcome: inactive
[3]
  outcome: inactive
[4]
  outcome: inactive
[5]
  outcome: inactive
[6]
  outcome: inactive
[7]
  outcome: inactive
[8]
  outcome: inactive
[9]
  outcome: inactive
[10]
  outcome: inactive
[11]
  outcome: inactive
[12]
  outcome: inactive
[13]
  outcome: inactive
[14]
  outcome: inactive
[15]
  outcome: inactive
[16]
  outcome: inactive
[17]
  outcome: inactive
[18]
  outcome: inactive
[19]
  outcome: inactive

## CCCCNP(N)(N)=S
[1]
  outcome: inactive
[2]
  outcome: inactive
[3]
  outcome: inactive
[4]
  outcome: inactive
[5]
  outcome: inactive
[6]
  outcome: inactive
[7]
  outcome: inactive
[8]
  outcome: inactive
[9]
  outcome: inactive
[10]
  outcome: inactive
[11]
  outcome: inactive
[12]
  outcome: inactive
[13]
  outcome: inactive
[14]
  outcome: inactive
[15]
  outcome: inactive
[16]
  outcome: inactive
[17]
  outcome: inactive
[18]
  outcome: inactive
[19]
  outcome: inactive

## COc1cc(OC)c(OC)cc1C=O
[1]
  outcome: inactive
[2]
  outcome: inactive
[3]
  outcome: inactive
[4]
  outcome: inactive
[5]
  outcome: inactive
[6]
  outcome: inactive
[7]
  outcome: inactive
[8]
  outcome: inactive
[9]
  outcome: inactive
[10]
  outcome: inactive
[11]
  outcome: inactive
[12]
  outcome: inactive
[13]
  outcome: inactive
[14]
  outcome: inactive
[15]
  AC50: 50.5 µM (active)
[16]
  outcome: inactive
[17]
  outcome: inactive
[18]
  outcome: inactive
[19]
  outcome: inactive

## CC(=O)c1cc2c(cc1C)C(C)(C)C(C)CC2(C)C (stereo not given)
[1]
  AC50: 72.4 µM (active)
[2]
  AC50: 108 µM (active)
[3]
  AC50: 28.1 µM (active)
[4]
  AC50: 26.1 µM (active)
[5]
  AC50: 158 µM (active)
[6]
  outcome: inactive
[7]
  outcome: inactive
[8]
  AC50: 128 µM (active)
[9]
  outcome: inactive
[10]
  outcome: inactive
[11]
  outcome: inactive
[12]
  outcome: inactive
[13]
  outcome: inactive
[14]
  outcome: inactive
[15]
  AC50: 2.25 µM (active)
[16]
  outcome: inactive
[17]
  AC50: 27.2 µM (active)
[18]
  AC50: 46.1 µM (active)
[19]
  outcome: inactive
